# SKOV3 invasion = inhibitors of ovarian cancer cell adhesion and invasion in omental model. SKOV3ip1-GFP adhesion/invasion on 3D omental model, fluorescence. Potency, µM (doses to about 45.8 µM), for inactives: at the top dose activity change, negative = inhibition, hits mostly inhibitors. 46,000 compounds, 0.1% hits;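 further: potency means the concentration at half of the fitted maximal effect; plate controls were DMSO wells for no effect and tomatine positive control wells for full effect; nearly all actives have a fitted effect of over 65% in size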
#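 A 3D layer of primary human omental fibroblasts, mesothelial cells, fibronectin and collagen I, grown 48 hr, received SKOV3ip1-GFP cells in serum-free medium plus compounds at 0.36-46 umol/L. After 2 hr RT and 16 hr 37 C, fixed adherent GFP cells were counted; normalized to DMSO and tomatine.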
# GPR32 ag = GPR32 (DRV1) agonism, beta-arrestin recruitment; O75388; CHO-K1 GPR32 beta-arrestin PathHunter luminescence, 90 min; zero percent set by DMSO-only wells; activation, % at 76.9 µM; 48,000 compounds, 2.5% hits;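 active means activation of at least 60% and not above a set upper limit, about 1 call in 100 departs from these limits; inconclusive means activation of 40% to 60%, or above that upper limit; inactive means activation under 40%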; further: 0% is about no effect
# Target sequence (O75388 whole entry, looked up): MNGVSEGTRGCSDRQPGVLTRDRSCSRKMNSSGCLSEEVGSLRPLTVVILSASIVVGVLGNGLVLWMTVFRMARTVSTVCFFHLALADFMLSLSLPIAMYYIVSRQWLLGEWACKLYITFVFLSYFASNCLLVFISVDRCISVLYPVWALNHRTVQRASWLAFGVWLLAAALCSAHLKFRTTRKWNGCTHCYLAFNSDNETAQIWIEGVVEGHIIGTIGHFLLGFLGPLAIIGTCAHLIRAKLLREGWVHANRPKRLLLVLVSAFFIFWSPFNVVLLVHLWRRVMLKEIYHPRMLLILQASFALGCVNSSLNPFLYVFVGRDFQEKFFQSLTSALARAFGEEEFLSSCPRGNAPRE
#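 Cells are plated overnight, treated with compounds in DMSO for 90 minutes at 37 °C, and developed with PathHunter detection reagent for 1 hour before luminescence is read; signal reflects beta-arrestin binding to GPR32 in engineered CHO-K1 cells.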
# HTT promoter inh = inhibitors of huntingtin promoter activity. HEK293 HTT promoter firefly luciferase reporter, 24 h. Potency, µM (series often up to 57.5 µM), for inactives: at the highest dose activity change, negative = inhibition, most hits filed as inhibitors. 48,000 compounds, 0.93% hits; further: potency means the concentration at half of the fitted maximal effect; nearly all actives have a fitted effect of over 50% in size
#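 Luminescence was read after Dual-Glo reagent and a 10 min room-temperature incubation. Values were normalized to vehicle (0% activity) and zero RLU (-100% activity). Reporter HEK293 cells had been exposed to compounds (up to 57.5 uM final) for 24 h.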
# NTMT1 inh = blocks human N-terminal methyltransferase 1 activity | Potency, µM (highest dose often 114 µM), for inactives: top-dose activity change, negative = inhibition, usual class: inhibitors | NTMT1 MTase-Glo SAH luminescence, purified enzyme | Q9BV86 | 59,000 compounds, 2.5% hits;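 further: potency means the concentration at half of the fitted maximal effect; plate controls were DMSO vehicle for no effect and no enzyme for full effect; nearly all actives have a fitted effect of over 65% in size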
# HTT-AS promoter = activators of huntingtin-antisense promoter activity; 48,000 compounds, 0.24% hits; AID 1508624; HEK293 HTT-AS promoter firefly luciferase reporter, 24 h; response scale: percent change from vehicle, -100% = no light; Potency, µM (top dose mostly 57.5 µM), for inactives: top-dose activity change, positive = activation, most hits filed as activators; further: potency means the concentration at half of the fitted maximal effect; nearly all actives have a fitted effect of over 55% in size
#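 Luminescence was read after Dual-Glo reagent and a 10 min room-temperature incubation. Values were normalized to vehicle (0% activity) and zero RLU (-100% activity). Reporter HEK293 cells had been exposed to compounds (up to 57.5 uM final) for 24 h.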
# * = called active by the depositor; i = inactive; u = inconclusive; x = not tested or not shown; ! = not active in a repeat. Shown are actives, neighbours in structure and some others; about 4.5% of the full set was active somewhere. Unless noted, the call rests on the fitted dose curve; in most records, active means well fitted curve in the direction sought with a large enough effect; inconclusive means small, poorly fitted or top-dose-only effect, or another doubt; inactive means no such curve, though single readings can be large; an effect the other way counts as inactive or inconclusive.
SMILES,SKOV3 invasion,GPR32 ag,HTT promoter inh,NTMT1 inh,HTT-AS promoter
COc1cccc(-n2c(=O)c3c(C)c(C)sc3n(CC(=O)NCc3ccccc3)c2=O)c1,-9.7%,-6.0,2.4%,-3.2%,5.5%
Oc1ccc(-c2ccccc2F)c2cccnc12,x,x,x,4.9%,x
COc1ccc(CCNC(=O)C(=O)Nc2ccccc2F)cc1,-1.7%,-1.6,14.8%,2.2%,17.9%
CCn1c(/C(C#N)=C/c2ccccc2Cl)nc2ccccc21,-21.8%,9.9,22.7%,-6.9%,u
NC1[C@H]2CN(c3nc4c(cc3F)c(=O)c(C(=O)O)cn4-c3ccc(F)cc3F)C[C@@H]12 (stereo not given in full),x,28.8,68.8%,u,31.6µM*
Cc1ccc(CN2C(=O)SC(Nc3ccc(Cl)cc3)C2=O)cc1 (stereo not given),8.2%,61.5*,-26.3%,4.4%,-17.4%
Cc1ccc2[nH]c(=O)c3cc(C(=O)NCc4cccc(Cl)c4)sc3c2c1,8.9%,-11.5,-6.2%,u,-5.9%
Cc1ccc(CN2C(=O)N(c3ccc(F)cc3)C(=O)C2CC(=O)Nc2ccc(Cl)cc2)cc1 (stereo not given),i,4.3,u,4.6%,-50.0%
N#CC1=C2SCN(C3CCCCC3)CN2C(=O)CC1c1ccc(Br)cc1 (stereo not given),-3.8%,31.3,-22.0%,35.5µM*,-12.4%
Cc1cc(C)c2c(=O)cc(CSc3nnc(-c4ccccc4)n3C)[nH]c2c1,-4.3%,60.7*,-20.1%,1.8%,-23.0%
O=S(=O)(Nc1ccc(F)cc1F)c1ccc(-n2cccn2)cc1,2.3%,74.7*,u,1.6%,-31.1%
COc1ccccc1-c1cc(C(=O)Nc2c(C)nn(Cc3ccc(Cl)cc3)c2C)no1,u,72.3*,x,x,x
COc1ccc(Br)cc1CNC(=O)c1cc2c(=O)n(C)c3ccccc3c2s1,4.9%,0.7,-4.0%,-2.4%,-8.1%
O=C(NCc1cccn1Cc1ccccc1)Nc1cccc(C(F)(F)F)c1,0.9%,12.5,u,-9.0%,-30.5%
Cc1n[nH]c(C)c1S(=O)(=O)N1CCCC(C(=O)Nc2ccc(Cl)cc2)C1 (stereo not given),u,107.4*,28.2µM*,-3.2%,-46.7%
COc1ccccc1Nc1c2c(nc3ccc(NC(=O)/C=C/c4cccc(OC)c4OC)cc13)CCCC2,-14.3%,-37.4,u,10.4%,-94.8%
COc1ccccc1C(=O)Nc1nnc(SCc2cc(=O)n3ccc(C)cc3n2)s1,2.5%,-4.4,26.1%,8.4%,19.6%
CCOC(=O)c1ccc(NC(=O)CSc2ncc(S(=O)(=O)c3ccc(C)c(Cl)c3)c(=O)[nH]2)cc1,-1.9%,35.4,-4.7%,u,-0.4%
Cc1cc(C)cc(NC(=O)C(=O)NCCc2sc(-c3cccc(F)c3)nc2C)c1,0.9%,2.7,-16.9%,-5.4%,-9.4%
CCOCCCNc1ncnc2onc(C)c12,i,1.4,-7.2%,11.1%,-8.3%
COc1ccc2c(c1)CCc1c(C(=O)Nc3c(C)nn(Cc4ccc(C)cc4)c3C)noc1-2,9.9%,-0.7,22.4µM*,-21.2%,-46.9%
COc1cccc(N2CCN(C(=O)c3nc(-c4ccc(Cl)cc4)n4c3CCCCC4)CC2)c1,9.5%,-15.0,u,7.3%,-15.6%
Cc1cc2ccccc2n1-c1ccc(C(=O)N2CCC(C(=O)NCc3ccc(Cl)cc3)CC2)s1,-14.4%,-13.1,14.1µM*,-4.7%,-39.4%
CCC(=O)N1c2ccccc2CC1C(=O)NCCN1CCN(c2cc(Cl)ccc2C)CC1 (stereo not given),2.3%,68.5*,-26.4%,-4.4%,-33.2%
O=C(NCC(c1cccs1)S(=O)(=O)c1cccs1)c1ccc(F)c(F)c1 (stereo not given),9.7%,94.6*,-12.5%,u,-18.5%
O=C(Nc1ccc(F)cc1)c1ccc2c(c1)NC(=O)c1ccccc1S2,1.2%,76.0*,x,x,x
Cc1ccc(C)c(N2CCN(C(=O)c3ccc4[nH]c(C)c(C)c4c3)CC2)c1,i,-10.9,-30.0%,-21.6%,-38.5%
Cc1cccc(CNC(=O)c2ccc(-c3nc(CS(=O)(=O)c4ccccc4)c(C)o3)cc2)c1,1.5%,79.5*,u,-4.5%,-18.4%
